# Results filed as inconclusive are left out. The source made the active and inactive calls. Calls follow the shape of the dose curve; as a rule, active = well fitted activation curve with a large enough effect in the signal ratio in the repeat runs, with a control signal flat (not every such curve was filed as active); inconclusive = weak or mixed curves, or effect the other way; inactive = no such curve, though single readings can be large or run the other way; the % refers to the signal ratio.
# Molecular target: Androgen receptor (Homo sapiens) (UniProt P10275)
# Experiment: qHTS assay to identify small molecule agonists of the androgen receptor (AR) signaling pathway (AID 743036)
# Details: HEK293 AR-UAS-bla GripTite, beta-lactamase FRET ratio, 16 h; series mostly up to 62.4 µM
# Excerpt: U.S. Tox21 Program National Center for Advancing Translational Sciences [NCATS] NIH Chemical Genomics Center [NCGC] U.S. Environmental Protection Agency [EPA] National Institutes of Environmental Health Sciences [NIEHS] National Toxicology Program [NTP] U.S. Food and Drug Administration [FDA] Tox21 Assay Overview: Androgen receptor (AR), a nuclear hormone receptor, plays a critical role in AR-dependent prostate cancer and other androgen related diseases. Endocrine disrupting chemicals (EDCs) and their interactions with steroid hormone receptors like AR may cause disruption of normal endocrine function as well as interfere with metabolic homeostasis, reproduction, developmental and behavioral functions. To identify the compounds that activate AR signaling, GeneBLAzer AR-UAS-bla-GripTite cell line (Invitrogen, Carlsbad, CA, USA) containing a beta-lactamase reporter gene under the control of an Upstream Activator Sequence (UAS) stably integrated into HEK293 cells was used to screen the Tox21 10K compound library.
# Tox21 Assay Protocol Summary: AR-bla cells were dispensed at 2,000 cells/6 uL/well of assay medium into black wall/clear-bottom 1536-well plates using a Multidrop Combi (ThermoFisher Scientific, Waltham, MA) dispenser. After the assay plates were incubated at 37C and 5% CO2 for 4 h, 23 nL of compounds dissolved in DMSO, positive controls or DMSO only was transferred to the assay plate by a Pintool station (Kalypsys, San Diego, CA). The plates were incubated at 37C and 5% CO2 for 16 h. Then 1 uL of LiveBLAzerTM B/G FRET substrate was added using a Bioraptr Flying Reagent Dispenser (FRD) workstation (Beckman Coulter, Indianapolis, IN, USA). The plates were incubated at room temperature for 2 h, and fluorescence intensity was measured by an Envision plate reader (PerkinElmer, Shelton, CT).
# Sequence of Androgen receptor (Homo sapiens) (P10275 whole entry, looked up): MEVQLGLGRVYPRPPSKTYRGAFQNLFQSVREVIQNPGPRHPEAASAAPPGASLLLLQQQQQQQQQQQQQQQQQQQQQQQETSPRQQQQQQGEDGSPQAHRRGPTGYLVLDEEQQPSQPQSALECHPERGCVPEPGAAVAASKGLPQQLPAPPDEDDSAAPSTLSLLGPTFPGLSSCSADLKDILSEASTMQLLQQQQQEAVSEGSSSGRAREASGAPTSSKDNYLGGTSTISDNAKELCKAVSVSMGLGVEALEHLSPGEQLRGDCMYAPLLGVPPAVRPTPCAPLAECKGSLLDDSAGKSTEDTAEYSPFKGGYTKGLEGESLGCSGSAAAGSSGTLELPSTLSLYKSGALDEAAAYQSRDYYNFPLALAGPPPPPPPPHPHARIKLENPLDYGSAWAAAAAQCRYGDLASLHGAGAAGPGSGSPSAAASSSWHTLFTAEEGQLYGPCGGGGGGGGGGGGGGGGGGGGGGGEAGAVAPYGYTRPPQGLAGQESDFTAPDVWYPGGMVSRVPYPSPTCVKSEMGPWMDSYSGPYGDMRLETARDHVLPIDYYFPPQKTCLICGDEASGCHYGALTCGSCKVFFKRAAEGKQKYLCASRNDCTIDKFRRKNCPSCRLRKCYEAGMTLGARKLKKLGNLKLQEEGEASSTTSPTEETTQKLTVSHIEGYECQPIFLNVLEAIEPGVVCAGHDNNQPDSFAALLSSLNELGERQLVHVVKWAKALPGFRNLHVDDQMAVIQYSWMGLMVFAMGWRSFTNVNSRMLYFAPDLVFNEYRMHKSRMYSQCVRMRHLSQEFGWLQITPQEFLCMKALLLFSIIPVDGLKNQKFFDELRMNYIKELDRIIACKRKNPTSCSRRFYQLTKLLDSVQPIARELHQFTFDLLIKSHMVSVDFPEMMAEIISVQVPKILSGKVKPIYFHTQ
row,Structure (SMILES),outcome
1,C=C1C(C)(C)[C@@]2(Cl)C(Cl)[C@]1(Cl)C(Cl)(Cl)C2(Cl)Cl (some centres not stated),inactive
2,COc1ccccc1OCCNCC(O)COc1cccc2[nH]c3ccccc3c12 (configuration not stated),inactive
3,CCN(CC)CCOC(=O)C1(C2CCCCC2)CCCCC1,inactive
4,N[C@@H](CSSC[C@H](N)C(=O)O)C(=O)O,inactive
5,C=CC(=O)OCCC#N,inactive
6,O=C1NCCN1CCN1CCC(c2cn(-c3ccc(F)cc3)c3ccc(Cl)cc23)CC1,inactive
7,CCCSS/C(CCO)=C(\C)N(C=O)Cc1cnc(C)nc1N,inactive
8,C[C@@H]1CC[C@H]2C(C)(C)[C@H]3C[C@@]12CC[C@@]3(C)O,inactive
9,CCCCCCCCCCOCC(O)CN (configuration not stated),inactive
10,CC(C)(c1cc(Br)c(OCCO)c(Br)c1)c1cc(Br)c(OCCO)c(Br)c1,inactive
11,C[Si](C)(C)Cl,inactive
12,CN1CCN(C2Cc3ccccc3Sc3ccc(Cl)cc32)CC1 (configuration not stated),inactive
13,Oc1ccc(-c2ccccc2)c(Cl)c1,inactive
14,c1ccc(Sc2ccccc2)cc1,inactive
15,C=CC(C)(CCC=C(C)C)OC(=O)/C=C/c1ccccc1 (configuration not stated),inactive
16,Cc1c(C(=O)O)cccc1[N+](=O)[O-],inactive
17,Cc1cn[nH]c1,inactive

# From PubChem BioAssay (Tox21)
